# According to the supplement of paper PMC8975748:
# Structures can show the parent of a compound that is named as a salt. ± gives the standard deviation of the averaged measurements.
# Columns and labels:
# [1] = system: Saccharomyces cerevisiae BY4741 SeMeCo community; assay: mean cell size (pixel area) (pixels); higher = larger cells; conditions: 10 µM; 24 h; SM minimal medium
# Method in brief: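 Mean cell pixel area per well was measured in a four-plasmid fluorescent community of Saccharomyces cerevisiae BY4741, where every plasmid complements one auxotrophy and carries a fluorescent marker. Cells from an overnight preculture at OD600 = 1.0 were diluted to OD600 = 0.3 and dispensed at 70 µl into 384-well plates acoustically predosed with drug to a final 10 µM in SM medium. Incubation lasted 24 h, followed by paraformaldehyde fixation, automated confocal imaging and analysis in Harmony. Reported figures are averaged over 3 replicates. Same SeMeCo high-content imaging drug screen: Selleck FDA-approved drugs at 10 µM, 24 h in SM medium, 384-well plates, 3 replicates.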
# [2] = system: Saccharomyces cerevisiae BY4741 SeMeCo community; assay: z-score of prototroph abundance vs DMSO median; higher = larger share of this subpopulation than in DMSO controls; conditions: 10 µM; 24 h; SM minimal medium; subpopulation (auxotrophy): Prototroph
# Method in brief: (§1)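 Automated confocal microscopy of paraformaldehyde-fixed cells was used to follow a Saccharomyces cerevisiae BY4741 community carrying four plasmids, each restoring one auxotrophy and encoding a distinct fluorescent protein. The community was pre-grown overnight to OD600 1.0, diluted to 0.3, and added at 70 µl to 384-well plates acoustically predosed with library drugs (10 µM final) for 24 h of growth in minimal SM medium. Single-auxotroph fluorescent strains set thresholds and autofluorescence correction, and each subpopulation's abundance was scored as a z-score against the vehicle-well median.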
# [3] = system: Saccharomyces cerevisiae BY4741 SeMeCo community; assay: z-score of subpopulation abundance vs DMSO median, subpopulation auxotrophic for M; higher = larger share of this subpopulation than in DMSO controls; conditions: 10 µM; 24 h; SM minimal medium; subpopulation (auxotrophy): M
# Method in brief: as §1
# [4] = system: Saccharomyces cerevisiae BY4741 SeMeCo community; assay: z-score of subpopulation abundance vs DMSO median, subpopulation auxotrophic for U; higher = larger share of this subpopulation than in DMSO controls; conditions: 10 µM; 24 h; SM minimal medium; subpopulation (auxotrophy): U
# Method in brief: as §1
# [5] = system: Saccharomyces cerevisiae BY4741 SeMeCo community; assay: z-score of subpopulation abundance vs DMSO median, subpopulation auxotrophic for H; higher = larger share of this subpopulation than in DMSO controls; conditions: 10 µM; 24 h; SM minimal medium; subpopulation (auxotrophy): H
# Method in brief: as §1
# [6] = system: Saccharomyces cerevisiae BY4741 SeMeCo community; assay: z-score of subpopulation abundance vs DMSO median, subpopulation auxotrophic for LM; higher = larger share of this subpopulation than in DMSO controls; conditions: 10 µM; 24 h; SM minimal medium; subpopulation (auxotrophy): LM
# Method in brief: as §1
# [7] = system: Saccharomyces cerevisiae BY4741 SeMeCo community; assay: z-score of subpopulation abundance vs DMSO median, subpopulation auxotrophic for HM; higher = larger share of this subpopulation than in DMSO controls; conditions: 10 µM; 24 h; SM minimal medium; subpopulation (auxotrophy): HM
# Method in brief: as §1
# [8] = system: Saccharomyces cerevisiae BY4741 SeMeCo community; assay: z-score of subpopulation abundance vs DMSO median, subpopulation auxotrophic for HU; higher = larger share of this subpopulation than in DMSO controls; conditions: 10 µM; 24 h; SM minimal medium; subpopulation (auxotrophy): HU
# Method in brief: as §1
# [9] = system: Saccharomyces cerevisiae BY4741 SeMeCo community; assay: z-score of subpopulation abundance vs DMSO median, subpopulation auxotrophic for UM; higher = larger share of this subpopulation than in DMSO controls; conditions: 10 µM; 24 h; SM minimal medium; subpopulation (auxotrophy): UM
# Method in brief: as §1
# [10] = system: Saccharomyces cerevisiae BY4741 SeMeCo community; assay: z-score of subpopulation abundance vs DMSO median, subpopulation auxotrophic for HLU; higher = larger share of this subpopulation than in DMSO controls; conditions: 10 µM; 24 h; SM minimal medium; subpopulation (auxotrophy): HLU
# Method in brief: as §1
# [11] = system: Saccharomyces cerevisiae BY4741 SeMeCo community; assay: z-score of subpopulation abundance vs DMSO median, subpopulation auxotrophic for HLM; higher = larger share of this subpopulation than in DMSO controls; conditions: 10 µM; 24 h; SM minimal medium; subpopulation (auxotrophy): HLM
# Method in brief: as §1
# [12] = system: Saccharomyces cerevisiae BY4741 SeMeCo community; assay: z-score of subpopulation abundance vs DMSO median, subpopulation auxotrophic for LUM; higher = larger share of this subpopulation than in DMSO controls; conditions: 10 µM; 24 h; SM minimal medium; subpopulation (auxotrophy): LUM
# Method in brief: as §1
# [13] = system: Saccharomyces cerevisiae BY4741 SeMeCo community; assay: z-score of subpopulation abundance vs DMSO median, subpopulation auxotrophic for L; higher = larger share of this subpopulation than in DMSO controls; conditions: 10 µM; 24 h; SM minimal medium; subpopulation (auxotrophy): L
# Method in brief: as §1
# [14] = system: Saccharomyces cerevisiae BY4741 SeMeCo community; assay: z-score of subpopulation abundance vs DMSO median, subpopulation auxotrophic for LU; higher = larger share of this subpopulation than in DMSO controls; conditions: 10 µM; 24 h; SM minimal medium; subpopulation (auxotrophy): LU
# Method in brief: as §1
# [15] = system: Saccharomyces cerevisiae BY4741 SeMeCo community; assay: z-score of subpopulation abundance vs DMSO median, subpopulation auxotrophic for HL; higher = larger share of this subpopulation than in DMSO controls; conditions: 10 µM; 24 h; SM minimal medium; subpopulation (auxotrophy): HL
# Method in brief: as §1
# [16] = system: Saccharomyces cerevisiae BY4741 SeMeCo community; assay: z-score of subpopulation abundance vs DMSO median, subpopulation auxotrophic for HUM; higher = larger share of this subpopulation than in DMSO controls; conditions: 10 µM; 24 h; SM minimal medium; subpopulation (auxotrophy): HUM
# Method in brief: as §1
# [17] = system: Saccharomyces cerevisiae BY4741 SeMeCo community; assay: z-score of subpopulation abundance vs DMSO median, subpopulation auxotrophic for HLUM; higher = larger share of this subpopulation than in DMSO controls; conditions: 10 µM; 24 h; SM minimal medium; subpopulation (auxotrophy): HLUM
# Method in brief: as §1
SMILES,mean cell size [1],z-score of prototroph abundance [2],z-score of subpopulation abundance [3],z-score of subpopulation abundance [4],z-score of subpopulation abundance [5],z-score of subpopulation abundance [6],z-score of subpopulation abundance [7],z-score of subpopulation abundance [8],z-score of subpopulation abundance [9],z-score of subpopulation abundance [10],z-score of subpopulation abundance [11],z-score of subpopulation abundance [12],z-score of subpopulation abundance [13],z-score of subpopulation abundance [14],z-score of subpopulation abundance [15],z-score of subpopulation abundance [16],z-score of subpopulation abundance [17]
CCCCNC(=O)NS(=O)(=O)c1ccc(C)cc1 [Tolbutamide],12.5 ± 0.33,0.43,-0.57,0.61,-0.84,-0.86,-0.14,-0.31,-0.16,-0.37,-0.11,-1,,,,,
C=CCN1CCCC1CNC(=O)c1cc2nn[nH]c2cc1OC (stereo not drawn) [Alizapride HCl],12.3 ± 0.14,-0.2,,0.74,-0.87,-0.39,-0.31,0.88,0.58,0.1,-0.44,0.44,0.16,0.9,-0.36,0,0.23
O=c1[nH]c(=O)n([C@H]2C[C@H](O)[C@@H](CO)O2)cc1I [Idoxuridine],12.4 ± 0.2,0.18,-0.27,0.23,,0.06,-0.13,-0.23,,-0.57,-0.75,-0.31,,,-0.43,-0.68,-0.73
O=C1C(=O)c2ccccc2C(O)=C1C1CCC(c2ccc(Cl)cc2)CC1 (stereo not drawn) [Atovaquone],,-0.82,-0.46,-0.2,1.46,1.39,0.9,0.94,0.03,1.94,0.84,1.22,,,1.12,0.71,
NCCNc1ccc(NCCN)c2c1C(=O)c1ccncc1C2=O [Pixantrone Maleate],,3.16,-11.8,2.84,3.74,-5.3,-5.86,4.69,-7.68,7.46,,-4.09,1.31,,9.63,-5.6,-1.46
OCc1ccccc1O[C@@H]1O[C@H](CO)[C@@H](O)[C@H](O)[C@H]1O [Salicin],12.4 ± 0.14,0.58,,-0.42,-0.5,0.72,-0.68,-0.9,-0.29,-0.13,-0.5,0.42,0.38,-0.12,-0.58,-0.09,-0.11
O=C(Nc1ccc(Oc2ccc(Cl)cc2)c(Cl)c1)c1cc(I)cc(I)c1O [Rafoxanide],12.2 ± 0.19,0.24,,-1.44,1.91,0.2,0.8,-0.5,-0.89,-0.3,0.01,-0.08,1.02,-0.7,1.29,0.54,0.01
C[C@@H]1CC(=O)NN=C1c1ccc(NN=C(C#N)C#N)cc1 [Levosimendan],12.5 ± 0.19,,-0.05,0.92,-0.43,-0.47,0.22,0.25,0.05,-0.67,-0.43,-0.29,,,-0.63,0.67,-0.43
CCCN(CCc1cccs1)[C@H]1CCc2c(O)cccc2C1 [Rotigotine],12.6 ± 0.31,0.61,,-1.74,-0.04,1.22,1.47,-1.03,,-0.16,-0.19,-0.27,0.33,-0.93,0.46,-0.69,-0.54
CCCCC(=O)O[C@H]1CC[C@H]2[C@@H]3CCc4cc(O)ccc4[C@H]3CC[C@]12C [Estradiol valerate],12.4 ± 0.22,0.39,,0.05,-0.49,-0.71,-0.23,-0.05,0,0.43,-0.87,-0.45,-0.51,-0.16,-0.58,0.19,-0.75
O=C(NCCO[N+](=O)[O-])c1cccnc1 [Nicorandil],12.4 ± 0.13,0.69,-0.48,-0.31,-0.28,,-0.61,-0.39,-0.61,0.08,-0.83,-0.44,,,-0.84,-0.48,-0.37
C=C[C@]1(C)C[C@@H](OC(=O)CSC(C)(C)CNC(=O)[C@H](N)C(C)C)[C@]2(C)[C@H](C)CC[C@]3(CCC(=O)[C@H]32)[C@@H](C)[C@@H]1O [Valnemulin HCl],12.3 ± 0.19,-0.65,,0.15,0.85,,0.32,1.22,0.26,1.01,0.18,0.67,0.38,0.87,0.85,,0.48
COc1ccc(CCN(C)CCCC(C#N)(c2ccc(OC)c(OC)c2)C(C)C)cc1OC (stereo not drawn) [Verapamil HCl],12.6 ± 0.13,-0.19,,0.6,0.46,0,,0.54,0.03,0.26,0.44,0.79,0.1,-0.58,,,0.13
C[C@H]1NCc2cc(-c3ccc4c(=O)c(C(=O)O)cn(C5CC5)c4c3OC(F)F)ccc21 [Garenoxacin],12.34 ± 0.078,,,0.6,-0.22,0.15,0.28,0.7,-0.07,0.74,,0.75,-0.44,-0.05,0.46,0.84,-0.08
CO/N=C(\C(=O)N[C@@H]1C(=O)N2C(C(=O)O)=C(COC(N)=O)CS[C@H]12)c1ccco1 [Cefuroxime sodium],12.47 ± 0.073,0.23,,0.58,-1.01,-0.79,,-0.93,0.13,-1.34,-1.17,-0.31,,-1.06,-0.76,-0.92,-0.98
C[N+]1(C)[C@@H]2CC[C@H]1C[C@@H](OC(=O)C(O)c1ccccc1)C2 (stereo partly drawn) [Homatropine Methylbromide],12.4 ± 0.32,0.29,,0.46,,-1,-0.7,0.05,0.8,0,-0.66,-0.14,,0.06,-0.55,0.4,-0.38
